Results taken from PubChem BioAssay (EPA / NIEHS).
Records with an inconclusive call do not appear. Calls of active or inactive are those of the source. How the source made its calls: active means hit-call score of the fitted dose curve at least 0.9, where 1 is the maximum; inconclusive means response in the unintended direction; inactive means score below 0.9.

Experiment: ATG_GAL4_TRANS: Attagene TRANS-FACTORIAL HepG2 Assay for GAL4 (Internal Marker) (AID 2282976)
Conditions: HepG2 Attagene TRANS GAL4 internal marker reporter
Procedure: ATG_TRANS is a cell-based, multiplexed-readout assay that uses HepG2, a human liver cell line, with measurements taken at 24 hours after chemical dosing in a 24-well plate.ATG_GAL4_TRANS is one of 30 assay component(s) measured or calculated from the ATG_TRANS assay. It is designed to make measurements of mRNA induction, a form of inducible reporter, as detected with fluorescence intensity signals by Reverse transcription polymerase chain reaction (RT-PCR) and Capillary electrophoresis technology.Data from the assay component ATG_GAL4_TRANS was analyzed into 1 assay endpoint. This assay endpoint, ATG_GAL4_TRANS, was analyzed in the positive analysis fitting direction relative to DMSO as the negative control and baseline of activity. Using a type of inducible reporter, measures of mRNA for gain-of-signal activity can be used to understand the background control at the transcription factor-level as they relate to the gene . Furthermore, this assay endpoint can be referred to as a secondary readout, because this assay has produced multiple assay endpoints where this one serves a background control function. To generalize the intended target to other relatable targets, this assay endpoint is annotated to the background measurement intended target family, where the subfamily is baseline control.
Human liver HepG2 cells are transiently transfected with multiple reporter transcription units (MRTUs) in 6-well plates using FuGene 6 reagent (Roche; 3 ml FuGene/1 mg DNA). The MRTU constructs are regulated by a cis-regulating element (promoter). […] A major difference between the CIS and TRANS system is that in CIS activities of endogenous TFs are measured, whereas the TRANS assay evaluates changes in activities of exogenous, chimeric NR-Gal4 proteins. […] At the end of 24 hour incubation, total RNA was isolated using TriZol reagent (Invitrogen). The isolated RNA is then reverse-transcribed using oligo(dT) primer and Mo-MLV reverse transcriptase (Invitrogen) with DNAse I (Ambion) treatment for 30 min. The one-tenth of the produced cDNA was amplified by PCR using Taq DNA polymerase (Invitrogen) and two reporter sequence-specific primers. The PCR products were fluorescently labeled by primer extension with 6-arboxyfluorescein (6-FAM) 5'-labeled reporter sequence-specific primer (2 min at 95 C, 20 s at 68 C and 10 min at 72 C) and these products were digested with 5U of HpaI (New England Biolabs) for 2h at 37 C. The fragments were purified using Qiaquick PCR columns (Qiagen), analyzed on an ABI 3130xL genetic analyzer (Applied Biosystems) with peak positions identified by using a set of X-rhodamine (ROX)-labeled MapMarker1000 molecular weight standards (BioVentures). The raw capillary electrophoresis data was processed using Attagraph software (Attagene).

outcome, inactive:
CC/C=C\CCCCCO
O=C(CC(C(=O)OC1CCCCC1)S(=O)(=O)O)OC1CCCCC1 (stereo not given)
C=C1CC[C@H]2C[C@@H]1C2(C)C
COCCCN
CC(C)CC(=O)CC(C)CC(C)C (stereo not given)
Cc1cccnc1
Cc1cc(C)c(S(=O)(=O)O)cc1N=Nc1cc(S(=O)(=O)O)c2ccccc2c1O
CC1(C)S[C@@H]2[C@H](NC(=O)[C@H](N)c3ccccc3)C(=O)N2[C@H]1C(=O)O
Cc1ccnc(N)c1
CN(C)CCCN1c2ccccc2CCc2ccc(Cl)cc21
c1cc(N(CC2CO2)CC2CO2)ccc1Cc1ccc(N(CC2CO2)CC2CO2)cc1 (stereo not given)
CCCCCCCC#N
CC/C=C/CCO
CN1CCCC1
N#CCN(CC#N)CCN(CC#N)CC#N
O=C(O)/C=C\C(=O)O
COc1ccc2ccccc2c1
CN(C)c1ccc(C(c2ccccc2)c2ccc(N(C)C)cc2)cc1
CN(C)N=Nc1ccccc1
C1=CCC=C1
CCO[Si](OCC)(OCC)c1ccccc1
CC=CC(=O)O
CCCC(=O)OC/C=C(\C)CCC=C(C)C
NC(=O)c1ccc(N)cc1
C=CN1CCCCCC1=O
COC(=O)c1ccccc1
OCCN(CCO)c1cccc(Cl)c1
C/C=C(\C)C(=O)OCC/C=C\CC
CC(C)CC(=O)O
COc1c2occc2cc2ccc(=O)oc12
CC(C)CC(=O)CC(C)C
CC(=O)OC(C)(C)Cc1ccccc1
O=C(OCc1ccccc1)c1ccccc1
C=C(C)C(=O)OCCCCCC
CC1=CCCC(C)(C)C12CCC(C)O2 (stereo not given)
CC(C)n1c(/C=C/[C@@H](O)C[C@@H](O)CC(=O)O)c(-c2ccc(F)cc2)c2ccccc21
NCc1ccccc1
NC(N)=Nc1nc(CSCCC(N)=NS(N)(=O)=O)cs1
CCOC(=O)CC(=O)OCC
C=CCOC(=O)C(=C)C
